Data reported in PubChem BioAssay (EPA / NIEHS).
Several values for one entry are separate records, joined by “and”; a condition that tells them apart may be missing. Equal values may be shown once. Where a structure was tested more than once in an assay, its records may differ in their call. Activity calls are given as the source filed them. Rule for the calls: active = hit-call score of the fitted dose curve at least 0.9, where 1 is the maximum; inactive = score below 0.9.

Tests used:
[1] = target: Transcription factor E2F1 (Homo sapiens) (UniProt Q01094); assay: ATG_E2F_CIS: Attagene CIS-FACTORIAL HepG2 Assay for human E2F Transcription Factor 1 (AID 2282935); conditions: HepG2 Attagene cis-reporter, E2F reporter RNA transcripts; actives raise or lower the signal
Chain of Transcription factor E2F1 (Homo sapiens) (Q01094 whole entry, looked up): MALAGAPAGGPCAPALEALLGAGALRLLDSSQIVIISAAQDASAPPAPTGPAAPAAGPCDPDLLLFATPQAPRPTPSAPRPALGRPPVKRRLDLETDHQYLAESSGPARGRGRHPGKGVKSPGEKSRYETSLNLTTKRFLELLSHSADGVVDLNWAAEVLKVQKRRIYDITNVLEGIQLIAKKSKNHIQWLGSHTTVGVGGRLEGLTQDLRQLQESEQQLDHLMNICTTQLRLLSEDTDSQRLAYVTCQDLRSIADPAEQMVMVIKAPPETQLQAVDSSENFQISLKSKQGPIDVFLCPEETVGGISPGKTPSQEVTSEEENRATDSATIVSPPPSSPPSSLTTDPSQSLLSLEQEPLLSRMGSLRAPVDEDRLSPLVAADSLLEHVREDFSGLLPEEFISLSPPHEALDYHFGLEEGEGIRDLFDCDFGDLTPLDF
How it was run: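 In this cis-factorial format, endogenous factor activity drives transfected reporters in HepG2; transcripts collected at 24 h are quantified by fluorescence after RT-PCR and capillary separation.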

[2] = ATG_E_Box_CIS: Attagene CIS-FACTORIAL HepG2 Assay for human Enhancer Box (E-box) (AID 2282936); conditions: HepG2 E-box cis-reporter transcription, actives raise or lower the signal
How it was run: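 Measured 24 h post-dosing in HepG2 cells transfected with multiple cis-regulated reporter units, signal being reporter mRNA induction detected by fluorescent RT-PCR with capillary electrophoresis; gain or loss fitted against DMSO.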

[3] = ATG_M_61_CIS: Attagene CIS-FACTORIAL HepG2 Assay for M61 Transcription Factor (Internal Marker) (AID 2282937); conditions: HepG2 Attagene CIS-FACTORIAL M61 internal marker reporter; actives raise or lower the signal
How it was run: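 HepG2 cells transiently transfected with multiplexed cis-promoter reporter units reporting endogenous transcription factor activity, measured 24 h after dosing. Reporter mRNA quantified by RT-PCR and capillary electrophoresis; bidirectional fit against DMSO baseline.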

[4] = ATG_EGR_CIS: Attagene CIS-FACTORIAL HepG2 Assay for human Early Growth Response 1 (EGR1) (AID 2282938); conditions: HepG2 Attagene CIS-FACTORIAL EGR reporter mRNA; actives raise or lower the signal
How it was run: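 HepG2 cells transiently transfected with cis-element-driven multiplexed reporter units, dosed for 24 h. EGR1-element reporter mRNA quantified by RT-PCR, 6-FAM labelling, HpaI digestion and capillary electrophoresis; bidirectional fit versus DMSO.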

[5] = ATG_M_19_CIS: Attagene CIS-FACTORIAL HepG2 Assay for M19 Transcription Factor (Internal Marker) (AID 2282939); conditions: HepG2 Attagene CIS-FACTORIAL M19 internal marker reporter; actives raise or lower the signal
How it was run: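 Signals come from fluorescence of labelled reporter-specific PCR fragments resolved by capillary electrophoresis, following 24 h treatment of HepG2 cells transfected with cis-promoter reporter units; activity was fitted in both directions relative to DMSO.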

[6] = ATG_ERE_CIS: Attagene CIS-FACTORIAL HepG2 Assay for Estrogen Response Element (ERE) (AID 2282940); conditions: HepG2 ERE cis-reporter, Attagene RNA transcript; actives raise or lower the signal
How it was run: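 Fluorescence of capillary-separated, FAM-labelled reporter cDNA fragments indicates reporter mRNA levels in HepG2 cells exposed to chemicals for 24 h. Transient transfection with cis-regulated units; data fitted in both directions against DMSO.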

[7] = ATG_Ets_CIS: Attagene CIS-FACTORIAL HepG2 Assay for human Erythroblast Transformation Specific (ETS) (AID 2282941); conditions: HepG2 ETS cis-reporter transcription, actives raise or lower the signal
How it was run: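 Bidirectional fit versus DMSO of reporter mRNA signal, detected by RT-PCR and capillary electrophoresis in HepG2 cells transiently transfected with cis-element reporters and dosed 24 h.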

[8] = target: Hepatocyte nuclear factor 3-beta (Homo sapiens) (UniProt Q9Y261); assay: ATG_FoxA2_CIS: Attagene CIS-FACTORIAL HepG2 Assay for human Forkhead box A2 (FOXA2) (AID 2282942); conditions: HepG2 cis-reporter transcription factor activity, 24 h; actives raise or lower the signal
Chain of Hepatocyte nuclear factor 3-beta (Homo sapiens) (Q9Y261 whole entry, looked up): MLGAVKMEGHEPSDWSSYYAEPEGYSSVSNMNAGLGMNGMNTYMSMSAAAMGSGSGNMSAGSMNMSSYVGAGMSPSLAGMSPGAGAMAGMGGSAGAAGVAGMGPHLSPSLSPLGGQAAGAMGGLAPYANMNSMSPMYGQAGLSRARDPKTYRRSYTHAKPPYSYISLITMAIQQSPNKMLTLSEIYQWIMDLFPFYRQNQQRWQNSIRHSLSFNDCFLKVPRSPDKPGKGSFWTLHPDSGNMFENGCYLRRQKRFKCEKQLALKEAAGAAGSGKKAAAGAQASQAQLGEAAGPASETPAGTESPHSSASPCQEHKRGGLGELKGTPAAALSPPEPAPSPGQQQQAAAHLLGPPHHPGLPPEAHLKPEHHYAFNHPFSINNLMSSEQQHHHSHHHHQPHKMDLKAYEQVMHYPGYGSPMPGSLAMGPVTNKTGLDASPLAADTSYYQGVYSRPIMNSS
How it was run: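 HepG2 transiently transfected with a multiplexed cis-promoter reporter library read endogenous FOXA2 activity. After 24 h compound exposure, reporter mRNA was quantified by RT-PCR, HpaI digestion and capillary electrophoresis. Bidirectional fit against DMSO.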

[9] = ATG_FoxO_CIS: Attagene CIS-FACTORIAL HepG2 Assay for human Forkhead box O (FoxO) (AID 2282943); conditions: HepG2 Attagene cis-reporter, FoxO element, mRNA; actives raise or lower the signal
How it was run: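 Values reflect reporter mRNA induction or loss in HepG2 cells 24 h post-dosing, fitted bidirectionally with DMSO as negative control and baseline. Detection used RT-PCR and fluorescence capillary electrophoresis.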

[10] = ATG_GATA_CIS: Attagene CIS-FACTORIAL HepG2 Assay for human GATA Binding Protein (AID 2282944); conditions: HepG2 GATA cis-element reporter, Attagene multiplex mRNA; actives raise or lower the signal
How it was run: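 After transfecting HepG2 cells with multiple cis-regulated reporter units, chemicals are dosed for 24 h; isolated RNA undergoes RT-PCR and fluorescent labeling before capillary electrophoresis, with activity expressed against DMSO.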

[11] = ATG_GLI_CIS: Attagene CIS-FACTORIAL HepG2 Assay for human Zinc Finger Protein GLI1 (AID 2282945); conditions: HepG2, Attagene cis-factorial reporter mRNA, GLI element; actives raise or lower the signal
How it was run: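 HepG2 cells transiently transfected with cis-promoter multiplexed reporter units report endogenous transcription factor activity. After 24 h chemical exposure, reporter mRNA was quantified by RT-PCR, 6-FAM labelling, HpaI digestion and capillary electrophoresis, with bidirectional fitting against DMSO.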

[12] = target: Bile acid receptor (Homo sapiens) (UniProt Q96RI1); assay: ATG_IR1_CIS: Attagene CIS-FACTORIAL HepG2 Assay for human Nuclear Receptor Subfamily 1 Group H Member 4 (NR1H4), IR1 submotif (AID 2282946); conditions: IR1 reporter transcription, actives raise or lower the signal
Chain of Bile acid receptor (Homo sapiens) (Q96RI1 whole entry, looked up): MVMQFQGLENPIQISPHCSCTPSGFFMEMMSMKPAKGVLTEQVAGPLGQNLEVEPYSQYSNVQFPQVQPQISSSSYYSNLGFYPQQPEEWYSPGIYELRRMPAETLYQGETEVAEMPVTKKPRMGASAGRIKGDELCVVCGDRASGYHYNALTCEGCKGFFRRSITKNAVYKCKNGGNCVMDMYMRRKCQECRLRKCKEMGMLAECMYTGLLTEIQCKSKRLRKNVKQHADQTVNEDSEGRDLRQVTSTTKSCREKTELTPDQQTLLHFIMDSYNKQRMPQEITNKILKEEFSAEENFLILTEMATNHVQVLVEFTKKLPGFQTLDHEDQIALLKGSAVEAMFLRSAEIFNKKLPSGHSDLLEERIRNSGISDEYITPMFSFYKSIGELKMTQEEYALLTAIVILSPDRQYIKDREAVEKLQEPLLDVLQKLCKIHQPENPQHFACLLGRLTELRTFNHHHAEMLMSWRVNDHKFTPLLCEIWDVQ
How it was run: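 Readout: reporter transcript levels by RT-PCR with fluorescent capillary electrophoresis, from HepG2 cells transiently transfected with multiplexed cis-regulated reporters and dosed 24 h. Gain- or loss-of-signal fitted versus DMSO negative control.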

[13] = ATG_ISRE_CIS: Attagene CIS-FACTORIAL HepG2 Assay for human Interferon Regulatory Factor 1 (IRF1) binding to an Interferon-Stimulated Response Element (ISRE) (AID 2282948); conditions: HepG2 ISRE cis-reporter (Attagene), mRNA transcription readout; actives raise or lower the signal
How it was run: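 Uses HepG2 liver cells transfected with cis-regulated reporters and measures mRNA 24 h post-dosing through RT-PCR, primer-extension labelling and capillary electrophoresis, with DMSO as negative control.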

[14] = ATG_M_32_CIS: Attagene CIS-FACTORIAL HepG2 Assay for M32 Transcription Factor (Internal Marker) (AID 2282949); conditions: HepG2 Attagene cis-factorial M32 reporter, mRNA; actives raise or lower the signal;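 note: background control marker of the multiplexed CIS panel rather than a real target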
How it was run: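 Transient MRTU transfection of HepG2; 24 h compound treatment; TriZol RNA, oligo(dT) RT, reporter PCR, 6-FAM primer extension, HpaI cut, CE. Gain/loss of signal vs DMSO.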

[15] = ATG_M_06_CIS: Attagene CIS-FACTORIAL HepG2 Assay for M06 Transcription Factor (Internal Marker) (AID 2282950); conditions: HepG2 Attagene CIS-FACTORIAL M06 internal marker reporter; actives raise or lower the signal
How it was run: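 HepG2 liver cells, 24 h exposure. Reporter transcripts from transfected cis-element constructs quantified by RT-PCR/capillary electrophoresis fluorescence. Bidirectional curve fit against DMSO.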

[16] = target: Hypoxia-inducible factor 1-alpha (Homo sapiens) (UniProt Q16665); assay: ATG_HIF1a_CIS: Attagene CIS-FACTORIAL HepG2 Assay for human Hypoxia Inducible Factor 1 (HIF1A) (AID 2282951); conditions: HepG2 Attagene cis-factorial HIF1a reporter transcription; actives raise or lower the signal
Chain of Hypoxia-inducible factor 1-alpha (Homo sapiens) (Q16665 whole entry, looked up): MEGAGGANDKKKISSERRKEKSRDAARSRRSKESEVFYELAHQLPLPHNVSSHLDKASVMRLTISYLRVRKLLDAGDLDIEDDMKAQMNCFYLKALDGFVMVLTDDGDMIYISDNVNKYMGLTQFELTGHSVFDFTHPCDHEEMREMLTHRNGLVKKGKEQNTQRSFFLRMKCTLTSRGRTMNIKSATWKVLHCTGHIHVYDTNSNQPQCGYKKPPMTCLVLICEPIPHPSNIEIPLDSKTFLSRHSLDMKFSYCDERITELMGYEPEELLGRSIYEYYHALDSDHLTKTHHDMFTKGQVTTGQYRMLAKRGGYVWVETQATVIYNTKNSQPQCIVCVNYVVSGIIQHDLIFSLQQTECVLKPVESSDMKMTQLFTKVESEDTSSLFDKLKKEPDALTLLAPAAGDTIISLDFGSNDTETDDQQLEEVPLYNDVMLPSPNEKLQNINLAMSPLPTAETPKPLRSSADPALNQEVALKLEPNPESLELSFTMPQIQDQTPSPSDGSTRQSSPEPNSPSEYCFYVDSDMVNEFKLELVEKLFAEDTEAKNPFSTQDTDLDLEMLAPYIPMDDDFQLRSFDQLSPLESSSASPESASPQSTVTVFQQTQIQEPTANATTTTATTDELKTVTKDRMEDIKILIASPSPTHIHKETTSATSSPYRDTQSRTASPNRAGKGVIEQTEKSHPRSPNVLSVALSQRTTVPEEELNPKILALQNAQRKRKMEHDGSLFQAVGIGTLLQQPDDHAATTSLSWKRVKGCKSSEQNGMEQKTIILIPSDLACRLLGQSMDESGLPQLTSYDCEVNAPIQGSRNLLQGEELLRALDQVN
How it was run: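 HepG2 cells transiently transfected with multiple cis-regulated reporter transcription units measure endogenous transcription factor activity. After 24 h exposure, reporter mRNA is quantified by RT-PCR with 6-FAM labelling, HpaI digestion and capillary electrophoresis. Bidirectional fitting against DMSO.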

[17] = target: Hepatocyte nuclear factor 6 (Homo sapiens) (UniProt Q9UBC0); assay: ATG_HNF6_CIS: Attagene CIS-FACTORIAL HepG2 Assay for human Hepatocyte Nuclear Factor 6 (HNF6) (AID 2282952); conditions: HepG2 Attagene cis-factorial HNF6 reporter transcription; actives raise or lower the signal
Chain of Hepatocyte nuclear factor 6 (Homo sapiens) (Q9UBC0 whole entry, looked up, the tested form may be a part): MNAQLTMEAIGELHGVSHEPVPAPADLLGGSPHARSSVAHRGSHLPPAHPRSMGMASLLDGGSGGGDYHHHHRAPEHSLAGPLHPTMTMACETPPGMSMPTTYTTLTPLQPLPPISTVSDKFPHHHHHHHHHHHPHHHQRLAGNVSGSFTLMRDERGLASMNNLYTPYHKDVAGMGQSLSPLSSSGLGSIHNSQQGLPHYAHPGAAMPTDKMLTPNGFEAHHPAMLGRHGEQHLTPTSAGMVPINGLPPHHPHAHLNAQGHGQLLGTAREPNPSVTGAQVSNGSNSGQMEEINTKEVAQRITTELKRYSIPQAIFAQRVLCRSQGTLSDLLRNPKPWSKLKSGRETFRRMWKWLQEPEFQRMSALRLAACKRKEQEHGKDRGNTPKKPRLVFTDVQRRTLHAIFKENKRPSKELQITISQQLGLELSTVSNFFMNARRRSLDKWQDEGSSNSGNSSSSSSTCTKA
How it was run: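 Using cis-element reporters in HepG2 liver cells, the assay tracks endogenous factor-driven transcription 24 h post-dosing. Signal comes from 6-FAM-labelled, HpaI-digested RT-PCR fragments, with gain or loss scored against DMSO.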

[18] = target: Heat shock factor protein 1 (Homo sapiens) (UniProt Q00613); assay: ATG_HSE_CIS: Attagene CIS-FACTORIAL HepG2 Assay for human Heat Shock Transcription Factor 1 (HSE) (AID 2282953); conditions: HepG2 HSE cis-reporter, Attagene RNA transcription; actives raise or lower the signal
Chain of Heat shock factor protein 1 (Homo sapiens) (Q00613 whole entry, looked up, the tested form may be a part): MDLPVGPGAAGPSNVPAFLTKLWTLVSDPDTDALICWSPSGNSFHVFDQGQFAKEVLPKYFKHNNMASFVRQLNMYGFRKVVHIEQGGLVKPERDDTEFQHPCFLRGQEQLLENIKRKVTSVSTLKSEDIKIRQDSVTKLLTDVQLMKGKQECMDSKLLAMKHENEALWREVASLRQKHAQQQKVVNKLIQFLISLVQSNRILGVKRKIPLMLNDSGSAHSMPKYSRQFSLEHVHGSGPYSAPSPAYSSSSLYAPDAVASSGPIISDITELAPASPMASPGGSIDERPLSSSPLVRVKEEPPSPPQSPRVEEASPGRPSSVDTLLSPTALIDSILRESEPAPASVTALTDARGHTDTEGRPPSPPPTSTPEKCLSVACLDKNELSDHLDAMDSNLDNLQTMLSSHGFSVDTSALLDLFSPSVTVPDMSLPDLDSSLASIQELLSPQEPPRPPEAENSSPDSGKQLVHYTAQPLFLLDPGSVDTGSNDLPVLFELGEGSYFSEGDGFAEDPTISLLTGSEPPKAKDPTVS
How it was run: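 Endogenous transcription factor activity captured via cis-promoter reporter units transfected into HepG2; treatment lasted 24 h. Fluorescence intensity of reporter fragments analysed with bidirectional curve fitting, DMSO baseline.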

[19] = ATG_MRE_CIS: Attagene CIS-FACTORIAL HepG2 Assay for human Metal Responsive Element (MRE) (AID 2282954); conditions: HepG2 MRE cis-reporter transcription, Attagene multiplex; actives raise or lower the signal
How it was run: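 Readout: capillary electrophoresis of 6-FAM-labelled, HpaI-digested RT-PCR reporter products. System: HepG2 cells carrying transient multiplexed cis reporters, dosed 24 h. Analysis: bidirectional fit, DMSO baseline.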

[20] = ATG_GRE_CIS: Attagene CIS-FACTORIAL HepG2 Assay for human Glucocorticoid Response Elements (GRE) (AID 2282947); conditions: HepG2 GRE cis-reporter, Attagene multiplex mRNA; actives raise or lower the signal
How it was run: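 HepG2, transient cis-reporter transfection, 24 h. Reporter mRNA: RT-PCR then CE, fluorescence. Fit both directions vs DMSO.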

Measured: AC50

COP(=S)(OC)Oc1ccc([N+](=O)[O-])cc1
inactive: [1] | [2] | [3] | [4] | [5] | [6] | [7] | [8] | [9] | [10] | [11] | [12] | [13] | [14] | [15] | [16] | [17] | [18] | [19]

CCC(C)(NC(=O)c1cc(Cl)c(C)c(Cl)c1)C(=O)CCl (stereo unspecified)
inactive: [1] | [2] | [3] | [4] | [5] | [6] | [7] | [8] | [9] | [10] | [11] | [12] | [20] | [13] | [14] | [15] | [16] | [17] | [18] | [19]

CC1(c2ccc(Oc3ccccc3)cc2)OC(=O)N(Nc2ccccc2)C1=O (stereo unspecified)
inactive: [1] | [2] | [3] | [4] | [5] | [6] | [7] | [8] | [9] | [10] | [11] | [12] | [20] | [13] | [14] | [15] | [16] | [17] | [18] | [19]

O=C(Nc1ccccc1)Nc1cnns1
active: [4] 90.3 µM | [11] 50 µM | [12] 50 µM | [18] 93.4 µM | [19] 50 µM
inactive: [1] | [2] | [3] | [5] | [6] | [7] | [8] | [9] | [10] | [20] | [13] | [14] | [15] | [16] | [17]

COc1cc(OC)nc(NC(=O)NS(=O)(=O)c2cc(NC=O)ccc2C(=O)N(C)C)n1
inactive: [1] | [2] | [3] | [4] | [5] | [6] | [7] | [8] | [9] | [10] | [11] | [12] | [20] | [13] | [14] | [15] | [16] | [17] | [18] | [19]

O=S1OCC2C(CO1)C1(Cl)C(Cl)=C(Cl)C2(Cl)C1(Cl)Cl (stereo unspecified)
inactive: [1] | [2] | [3] | [4] | [5] | [7] | [8] | [9] | [10] | [11] | [12] | [20] | [13] | [14] | [15] | [16] | [17] | [18] | [19]
active: [6] 1.72 µM

Oc1cc(Cl)ccc1Oc1ccc(Cl)cc1Cl
active: [2] 13.4 µM | [4] 11.3 µM [middle of 4 runs] | [7] 7.09 µM and 17.9 µM and 5.97 µM | [10] 5.97 µM | [20] 11.1 µM | [13] 13.5 µM [middle of 4 runs] | [18] 17.4 µM and 9.05 µM | [19] 15.3 µM [middle of 6 runs]
inactive: [1] | [2] | [3] | [4] | [5] | [7] | [8] | [9] | [10] | [11] | [12] | [20] | [13] | [14] | [15] | [16] | [17] | [18] | [19]

OCCOc1ccccc1
inactive: [1] | [2] | [3] | [4] | [5] | [6] | [7] | [8] | [9] | [10] | [11] | [12] | [20] | [13] | [14] | [15] | [16] | [17] | [18] | [19]

CCN(CC)C(=O)SCc1ccc(Cl)cc1
active: [4] 23.5 µM | [19] 65.9 µM
inactive: [1] | [2] | [3] | [5] | [6] | [7] | [8] | [9] | [10] | [11] | [12] | [20] | [13] | [14] | [15] | [16] | [17] | [18]

Cc1cc(C)nc(NC(=O)NS(=O)(=O)c2ccccc2C(=O)OC2COC2)n1
active: [4] 79 µM | [6] 71 µM | [18] 76.2 µM | [19] 80.5 µM
inactive: [1] | [2] | [3] | [5] | [7] | [8] | [9] | [10] | [11] | [12] | [20] | [13] | [14] | [15] | [16] | [17]

CC(C)N(C(=O)COc1nnc(C(F)(F)F)s1)c1ccc(F)cc1
inactive: [1] | [2] | [3] | [4] | [5] | [6] | [8] | [9] | [10] | [11] | [12] | [20] | [13] | [14] | [15] | [16] | [17] | [18] | [19]
active: [7] 15.6 µM
